Several values for one entry are separate records, joined by “and”; a condition that tells them apart may be missing. Identical values can stand only once. Inconclusive results are not listed. Activity calls are given as the source filed them. Calls come from the whole dose curve; as a rule, active = well fitted curve in the direction sought with a large enough effect; inconclusive = small, poorly fitted or top-dose-only effect, or another doubt; inactive = no such curve, though single readings can be large; an effect the other way counts as inactive or inconclusive. Where a SMILES comes first, the peptide text is derived from it. Bridges are numbered along the chain shown (N, C = ends). [ ]: non-standard residue; d: D form. The star is where a group is joined. Dab(CH2SO3H) = N[C@@H](CCNCS(=O)(=O)O)C(=O)O; X3 = CC[C@@H](C)CCCCC(=O)*; Dab = NCC[C@H](N)C(=O)O
Key:
[1] = tested on: KB-3-1; assay: Cytotoxic Profiling of Annotated Libraries Using Quantitative High-Throughput Screening (AID 1296008); details: Five cell lines viability, CellTiter-Glo ATP luminescence, 48-72 h; max response: stronger effect = lower value; note: nearly all actives have a fitted effect of over 60% in size; note: potency is the fitted concentration of half-maximal effect; for max response: % is set by controls: 0 for no effect and ±100 for the full control effect
How it was run: (§1)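 Compounds were pin-transferred onto cells and incubated 48 or 72 hr at 37 degree Celsius, 95% humidity. CellTiter-Glo was added, plates sat 10 min at room temperature, then ATP-coupled luminescence was imaged as the viability read-out.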

[2] = tested on: NIH3T3; assay: as above; details: Five cell lines viability, CellTiter-Glo ATP luminescence, 48-72 h; max response: stronger effect = lower value
How it was run: as §1

[3] = tested on: HACAT; assay: qHTS assay to identify novel small-molecules to repurpose for Merkel cell carcinoma treatment (AID 1296009); details: MCC and control cell lines, CellTiter-Glo viability, 72 h; at 44.8 µM (top of the series) unless noted; note: nearly all actives have a fitted effect of over 60% in size
How it was run: (§2)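 Viability readout: ATP luminescence (CellTiter-Glo) after 72 hr drug exposure at 37 degree celsius. Dose-response format was 8 points for NPC and 11 points for MIPE; data normalized to in-plate controls.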

[4] = tested on: C33A; assay: Primary qHTS to identify gynecologic anti-cancer compounds using libraries of approved drugs and bioactive compounds (AID 1345084); details: Gynecologic cancer cell panel viability, ATPlite luminescence, 48 h; series mostly up to 57.5 µM; note: % is set by controls: 0 for no effect and ±100 for the full control effect; nearly all actives have a fitted effect of over 55% in size
How it was run: (§3)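 In this quantitative HTS, cell killing is estimated from loss of ATP-dependent luciferase light. Cells see five compound concentrations over a 48 h exposure.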

[5] = tested on: CAOV3; assay: as above; details: Gynecologic cancer cell panel viability, ATPlite luminescence, 48 h; series mostly up to 57.5 µM
How it was run: as §3

[6] = tested on: CASKI; assay: as above; details: Gynecologic cancer cell panel viability, ATPlite luminescence, 48 h; series mostly up to 57.5 µM
How it was run: as §3

[7] = tested on: Es-2; assay: as above; details: Gynecologic cancer cell panel viability, ATPlite luminescence, 48 h; series mostly up to 57.5 µM
How it was run: as §3

[8] = tested on: HeLa; assay: as above; details: Gynecologic cancer cell panel viability, ATPlite luminescence, 48 h; series mostly up to 57.5 µM
How it was run: as §3

[9] = tested on: Hek293T; assay: as above; details: Gynecologic cancer cell panel viability, ATPlite luminescence, 48 h, control line for the selectivity index; series mostly up to 57.5 µM
How it was run: as §3

[10] = tested on: JEG-3; assay: as above; details: Gynecologic cancer cell panel viability, ATPlite luminescence, 48 h; series mostly up to 57.5 µM
How it was run: as §3

[11] = tested on: PA-1; assay: as above; details: Gynecologic cancer cell panel viability, ATPlite luminescence, 48 h; series mostly up to 57.5 µM
How it was run: as §3

[12] = tested on: NIH3T3; assay: qHTS assay to identify novel small-molecules to repurpose for Merkel cell carcinoma treatment (AID 1296009); details: MCC and control cell lines, CellTiter-Glo viability, 72 h; at 44.8 µM (top of the series) unless noted; note: nearly all actives have a fitted effect of over 60% in size
How it was run: as §2

[13] = tested on: OV90; assay: Primary qHTS to identify gynecologic anti-cancer compounds using libraries of approved drugs and bioactive compounds (AID 1345084); details: Gynecologic cancer cell panel viability, ATPlite luminescence, 48 h; series mostly up to 57.5 µM; note: % is set by controls: 0 for no effect and ±100 for the full control effect; nearly all actives have a fitted effect of over 55% in size
How it was run: as §3

[14] = tested on: HEK293T; assay: qHTS assay to identify novel small-molecules to repurpose for Merkel cell carcinoma treatment (AID 1296009); details: MCC and control cell lines, CellTiter-Glo viability, 72 h; series mostly up to 44.8 µM; note: nearly all actives have a fitted effect of over 60% in size
How it was run: as §2

CCCCC(C)(O)C/C=C/[C@H]1[C@H](O)CC(=O)[C@@H]1CCCCCCC(=O)OC (some centres not stated)
inactive: max response [1] 3.19%

CCn1c2ccccc2c2cc(CNC)ccc21
inactive: max response [1] -23.4% | outcome [1] | max response [2] -5.49% | outcome [2] | outcome [3] | Potency [4] | Potency [5] | Potency [6] | Potency [7] | Potency [8] | Potency [9] | Potency [10] | Potency [11]

CC[C@@H](C)CCCCC(=O)N[C@@H](CCNCS(=O)(=O)O)C(=O)N[C@H](C(=O)N[C@@H](CCNCS(=O)(=O)O)C(=O)N[C@H]1CCNC(=O)[C@H]([C@@H](C)O)NC(=O)[C@H](CCNCS(=O)(=O)O)NC(=O)[C@H](CCNCS(=O)(=O)O)NC(=O)[C@H](CC(C)C)NC(=O)[C@@H](CC(C)C)NC(=O)[C@H](CCNCS(=O)(=O)O)NC1=O)[C@@H](C)O (X3-[Dab(CH2SO3H)]T[Dab(CH2SO3H)][Dab][Dab(CH2SO3H)][dL]L[Dab(CH2SO3H)][Dab(CH2SO3H)]T; lactam 4-C)
inactive: max response [1] 9.65%

CCOC(=O)O[C@]1(C(=O)COC(=O)CC)CC[C@H]2[C@@H]3CCC4=CC(=O)C=C[C@]4(C)[C@H]3[C@@H](O)C[C@@]21C
inactive: max response [1] 0.126%

C[C@]12C=CC(=O)C=C1CC[C@@H]1[C@@H]2[C@@H](O)C[C@@]2(C)[C@H]1CC[C@]2(O)C(=O)COC(=O)CCC(=O)O
inactive: max response [1] 2.8% | outcome [1] | outcome [2] | outcome [3] | outcome [12] | Potency [4] | Potency [5] | Potency [6] | Potency [7] | Potency [8] | Potency [9] | Potency [10] | Potency [13] | Potency [11]

CC(C)N=c1cc2n(-c3ccc(Cl)cc3)c3ccccc3nc-2cc1Nc1ccc(Cl)cc1
inactive: max response [1] 6.76%

C[C@@H]1C[C@H]2[C@@H]3CCC4=CC(=O)C=C[C@]4(C)[C@@]3(F)[C@@H](O)C[C@]2(C)[C@@]1(O)C(=O)COP(=O)(O)O
inactive: max response [1] 13.8% | outcome [1] | Potency [4] | Potency [5] | Potency [6] | Potency [7] | Potency [8] | Potency [9] | Potency [10] | Potency [13] | Potency [11]

CCN[C@@H]1C[C@H](N)[C@@H](O[C@H]2OC(CN)=CC[C@H]2N)[C@H](O)[C@H]1O[C@H]1OC[C@](C)(O)[C@H](NC)[C@H]1O
inactive: max response [1] 9.12% | outcome [1] | max response [2] -0.755% and 2.29% | outcome [3] | Potency [4] | Potency [5] | Potency [6] | Potency [7] | Potency [8] | Potency [9] | Potency [10] | Potency [13] | Potency [11]

CCOc1ccc(-c2ccc(Cn3c(CC(C)(C)C(=O)O)c(SC(C)(C)C)c4cc(OCc5ccc(C)cn5)ccc43)cc2)cn1
inactive: max response [1] -5.24% | outcome [1] | max response [2] -6.34% | Potency [14] | Potency [4] | Potency [5] | Potency [6] | Potency [7] | Potency [8] | Potency [9] | Potency [10] | Potency [13] | Potency [11]

C=C(NC(=O)C(=C)NC(=O)c1csc(C2=N[C@@H]3c4csc(n4)[C@H]4NC(=O)c5csc(n5)[C@H]([C@](C)(O)[C@@H](C)O)NC(=O)[C@H]5CSC(=N5)C(=CC)NC(=O)C([C@@H](C)O)NC(=O)c5csc(n5)[C@]3(CC2)NC(=O)[C@H](C)NC(=O)C(=C)NC(=O)[C@H](C)NC(=O)C([C@@H](C)CC)NC2C=Cc3c([C@H](C)O)cc(nc3C2O)C(=O)O[C@@H]4C)n1)C(N)=O (some centres not stated)
inactive: max response [1] -16.7%

CN1CCC(CN2c3ccccc3Sc3ccccc32)C1 (configuration not stated)
inactive: max response [1] -8.09%

CCCCCCCCCCCCCC[n+]1ccc(C)cc1
active: Potency [1] 18.4 µM

CC(Oc1ccccc1)C(=O)N[C@@H]1C(=O)N2[C@@H]1SC(C)(C)[C@@H]2C(=O)O (some centres not stated)
inactive: max response [1] -0.849%
